Where a chain is given by its changes, count along the chain named.
Legend:
Assay in all cases: PBM; 200 nM protein, PBS
Conditions in all cases: dsDNA, one strand shown
[1] = target: T1, SIX6 (Homo sapiens, UniProt O95475 114-200, L167I)
T1 sequence: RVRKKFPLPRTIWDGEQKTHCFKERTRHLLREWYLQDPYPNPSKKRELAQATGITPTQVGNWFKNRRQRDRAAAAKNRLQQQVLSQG

[2] = target: T2, SIX6 (Homo sapiens, UniProt O95475 114-200, L143V)
T2 sequence: T1 sequence with L30V, I54L

[3] = target: T3, SIX6 (Homo sapiens, UniProt O95475 114-200, H141N)
T3 sequence: T1 sequence with H28N, I54L

[4] = target: T4, SIX6 (Homo sapiens, UniProt O95475 114-200, T165P)
T4 sequence: T1 sequence with T52P, I54L

[5] = target: T5, SIX6 (Homo sapiens, UniProt O95475 114-200, L167M)
T5 sequence: T1 sequence with I54M

[6] = target: T6, SIX6 (Homo sapiens, UniProt O95475 114-200, L143M)
T6 sequence: T1 sequence with L30M, I54L

[7] = target: T7, SIX6 (Homo sapiens, UniProt O95475 114-200, L143I)
T7 sequence: T1 sequence with L30I, I54L

[8] = target: T8, SIX6 (Homo sapiens, UniProt O95475 114-200, T165G)
T8 sequence: T1 sequence with T52G, I54L

[9] = target: T9, SIX6 (Homo sapiens, UniProt O95475 114-200, T139Q)
T9 sequence: T1 sequence with T26Q, I54L

[10] = target: T10, SIX6 (Homo sapiens, UniProt O95475 114-200, T165A)
T10 sequence: T1 sequence with T52A, I54L

[11] = target: T11, SIX6 (Homo sapiens, UniProt O95475 114-200, L167V)
T11 sequence: T1 sequence with I54V

[12] = target: T12, SIX6 (Homo sapiens, UniProt O95475 114-200)
T12 sequence: T1 sequence with I54L

[13] = target: T13, SIX6 (Homo sapiens, UniProt O95475 114-200, T165I)
T13 sequence: T1 sequence with T52I, I54L

[14] = target: NKX3-2 (Homo sapiens, UniProt P78367 192-278, P234S)
NKX3-2 (Homo sapiens, UniProt P78367 192-278, P234S), sequence (P78367 192-278 P234S): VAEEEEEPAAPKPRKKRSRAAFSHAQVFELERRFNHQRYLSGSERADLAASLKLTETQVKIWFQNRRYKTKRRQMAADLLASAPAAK

[15] = target: NKX3-2 (Homo sapiens, UniProt P78367 192-278)
NKX3-2 (Homo sapiens, UniProt P78367 192-278), sequence (P78367 192-278): as the sequence (P78367 192-278 P234S) above, with S43P counted along it

Row | Sequence | binding signal [1] | binding signal [2] | binding signal [3] | binding signal [4] | binding signal [5] | binding signal [6] | binding signal [7] | binding signal [8] | binding signal [9] | binding signal [10] | binding signal [11] | binding signal [12] | binding signal [13] | binding signal [14] | binding signal [15]
1 | CATGATAC | 11.2 upbm affinity estimate (log intensity, higher = more binding, comparable within an allelic series) | 10.3 upbm affinity estimate (log intensity, higher = more binding, comparable within an allelic series) | 11.2 upbm affinity estimate (log intensity, higher = more binding, comparable within an allelic series) | 9.82 upbm affinity estimate (log intensity, higher = more binding, comparable within an allelic series) | 10.7 upbm affinity estimate (log intensity, higher = more binding, comparable within an allelic series) | 10.9 upbm affinity estimate (log intensity, higher = more binding, comparable within an allelic series) | 10.4 upbm affinity estimate (log intensity, higher = more binding, comparable within an allelic series) | 11.3 upbm affinity estimate (log intensity, higher = more binding, comparable within an allelic series) | 11.2 upbm affinity estimate (log intensity, higher = more binding, comparable within an allelic series) | 11.1 upbm affinity estimate (log intensity, higher = more binding, comparable within an allelic series) | 11 upbm affinity estimate (log intensity, higher = more binding, comparable within an allelic series) | 11 upbm affinity estimate (log intensity, higher = more binding, comparable within an allelic series) | 10.9 upbm affinity estimate (log intensity, higher = more binding, comparable within an allelic series) | – | –
2 | GCTGTCCC | 8.84 upbm affinity estimate (log intensity, higher = more binding, comparable within an allelic series) | 8.8 upbm affinity estimate (log intensity, higher = more binding, comparable within an allelic series) | 8.82 upbm affinity estimate (log intensity, higher = more binding, comparable within an allelic series) | 9.07 upbm affinity estimate (log intensity, higher = more binding, comparable within an allelic series) | 8.79 upbm affinity estimate (log intensity, higher = more binding, comparable within an allelic series) | 8.89 upbm affinity estimate (log intensity, higher = more binding, comparable within an allelic series) | 8.88 upbm affinity estimate (log intensity, higher = more binding, comparable within an allelic series) | 8.98 upbm affinity estimate (log intensity, higher = more binding, comparable within an allelic series) | 9.06 upbm affinity estimate (log intensity, higher = more binding, comparable within an allelic series) | 8.87 upbm affinity estimate (log intensity, higher = more binding, comparable within an allelic series) | 9.03 upbm affinity estimate (log intensity, higher = more binding, comparable within an allelic series) | 8.86 upbm affinity estimate (log intensity, higher = more binding, comparable within an allelic series) | 8.9 upbm affinity estimate (log intensity, higher = more binding, comparable within an allelic series) | – | –
3 | ATGTATCG | 11 upbm affinity estimate (log intensity, higher = more binding, comparable within an allelic series) | 10.3 upbm affinity estimate (log intensity, higher = more binding, comparable within an allelic series) | 11 upbm affinity estimate (log intensity, higher = more binding, comparable within an allelic series) | 10 upbm affinity estimate (log intensity, higher = more binding, comparable within an allelic series) | 10.6 upbm affinity estimate (log intensity, higher = more binding, comparable within an allelic series) | 10.8 upbm affinity estimate (log intensity, higher = more binding, comparable within an allelic series) | 10.4 upbm affinity estimate (log intensity, higher = more binding, comparable within an allelic series) | 11 upbm affinity estimate (log intensity, higher = more binding, comparable within an allelic series) | 11.1 upbm affinity estimate (log intensity, higher = more binding, comparable within an allelic series) | 11 upbm affinity estimate (log intensity, higher = more binding, comparable within an allelic series) | 10.7 upbm affinity estimate (log intensity, higher = more binding, comparable within an allelic series) | 10.9 upbm affinity estimate (log intensity, higher = more binding, comparable within an allelic series) | 10.8 upbm affinity estimate (log intensity, higher = more binding, comparable within an allelic series) | – | –
4 | CGCAGAGC | 8.98 upbm affinity estimate (log intensity, higher = more binding, comparable within an allelic series) | 8.91 upbm affinity estimate (log intensity, higher = more binding, comparable within an allelic series) | 8.85 upbm affinity estimate (log intensity, higher = more binding, comparable within an allelic series) | 9 upbm affinity estimate (log intensity, higher = more binding, comparable within an allelic series) | 8.82 upbm affinity estimate (log intensity, higher = more binding, comparable within an allelic series) | 8.9 upbm affinity estimate (log intensity, higher = more binding, comparable within an allelic series) | 8.9 upbm affinity estimate (log intensity, higher = more binding, comparable within an allelic series) | 8.85 upbm affinity estimate (log intensity, higher = more binding, comparable within an allelic series) | 8.88 upbm affinity estimate (log intensity, higher = more binding, comparable within an allelic series) | 8.97 upbm affinity estimate (log intensity, higher = more binding, comparable within an allelic series) | 9.02 upbm affinity estimate (log intensity, higher = more binding, comparable within an allelic series) | 8.83 upbm affinity estimate (log intensity, higher = more binding, comparable within an allelic series) | 8.83 upbm affinity estimate (log intensity, higher = more binding, comparable within an allelic series) | 10.6 upbm affinity estimate (log intensity, higher = more binding, comparable within an allelic series) | 10.6 upbm affinity estimate (log intensity, higher = more binding, comparable within an allelic series)
5 | AGGCCCCG | 8.89 upbm affinity estimate (log intensity, higher = more binding, comparable within an allelic series) | 8.82 upbm affinity estimate (log intensity, higher = more binding, comparable within an allelic series) | 8.69 upbm affinity estimate (log intensity, higher = more binding, comparable within an allelic series) | 8.87 upbm affinity estimate (log intensity, higher = more binding, comparable within an allelic series) | 8.92 upbm affinity estimate (log intensity, higher = more binding, comparable within an allelic series) | 8.79 upbm affinity estimate (log intensity, higher = more binding, comparable within an allelic series) | 8.8 upbm affinity estimate (log intensity, higher = more binding, comparable within an allelic series) | 8.83 upbm affinity estimate (log intensity, higher = more binding, comparable within an allelic series) | 8.79 upbm affinity estimate (log intensity, higher = more binding, comparable within an allelic series) | 8.77 upbm affinity estimate (log intensity, higher = more binding, comparable within an allelic series) | 8.67 upbm affinity estimate (log intensity, higher = more binding, comparable within an allelic series) | 8.75 upbm affinity estimate (log intensity, higher = more binding, comparable within an allelic series) | 8.82 upbm affinity estimate (log intensity, higher = more binding, comparable within an allelic series) | – | –

— PMC11006913
